Test results reported in the OligoGym collection.

The sequences below were run against BARX2 (assay: pooled miR-30 sensor sort-seq; sequence = guide strand). Conditions: shRNA.
Note: reference of the scale not given here.

Sequence | sensor-assay potency score (higher = more potent)
TTTCTCAAAGTAATCGCAGGTC | 0.887
TTAAGAACCATTTTCTTCCATT | -0.688
TCAATCTCTTCTGATGTGGGGA | 0.111
TCGTCGATCATGAAAGTCTTGT | -0.832
TTCTCTTCAGCTTCAATCTCTT | -0.0921
TAATCGCAGGTCTCCTTGGAGA | -1.07
TCAGCTTCAATCTCTTCTGATG | -1.18
TGCTTCACAGAGCTCCTCCTGC | -0.821

These sequences were tested against BAX in the same assay as above. Conditions: shRNA.

Sequence | sensor-assay potency score (higher = more potent)
TGATGGTTCTGATCAGTTCCGG | -0.352
TCGATCCTGGATGAAACCCTGA | -0.785
TACTGTCCAGTTCGTCCCCGAT | -0.951
TTCATGATCTGCTCAGAGCTGG | 0.0889
TGCGCTTGAGACACTCGCTCAG | 0.0222
TTACTGTCCAGTTCGTCCCCGA | -0.0654
TTGCCGTCAGAAAACATGTCAG | -0.725
TTCTTGGTGGACGCATCCTGAG | -1.72
TTGGATCCAGCCCAACAGCCGC | -1.52
ATCAGTTCCGGCACCTTGGTGC | -0.369
AACATGTCAGCTGCCACTCGGA | -1.25
TAGGAGAGGAGGCCGTCCCAAC | -1.61
TCGGAAAAAGACCTCTCGGGGG | -0.669
TAGAAAAGGGCGACAACCCGGC | -0.132
AATCATCCTCTGCAGCTCCATG | -1.42
TCATGATCTGCTCAGAGCTGGT | -1.61
ATGCGCTTGAGACACTCGCTCA | -1.61
TTGAGCACCAGTTTGCTGGCAA | 0.213
ATGATCTGCTCAGAGCTGGTGG | -1.15
TCTTGGTGGACGCATCCTGAGG | -1.92
TTGAGACACTCGCTCAGCTTCT | -0.529
AAACATGTCAGCTGCCACTCGG | -0.504

The sequences below were run against BBC3 in the same assay as above. Conditions: shRNA.

Sequence | sensor-assay potency score (higher = more potent)
TACAGTATCTTACAGGCTGGGC | -0.231
TTGTCTCCGCCGCTCGTACTGT | -1
TATACAGTATCTTACAGGCTGG | -0.558
TCGTACTGTGCGTTGAGGTCGT | 0.393
TGCGTTGAGGTCGTCCGCCATC | -1.7
TCCGCCGCTCGTACTGTGCGTT | -1.32
TGTGCGTTGAGGTCGTCCGCCA | -0.785
TGCTCCGCCAGCGAGAGCGAGG | -2.06
TACAGGACCCTCCAGGGTGAGG | -1.57
TTGAGGTCGTCCGCCATCCGCC | -1.67
